LmPK inhibitor – LmPK (Leishmania mexicana) enzyme inhibition | Potency, µM (doses to about 57.5 µM), for the others: top-dose activity change, negative = inhibition, hits mostly inhibitors | Q27686 | 290,000 tested, 0.37% active | purified LmPK, Kinase-Glo ATP luminescence, 1 h; also: potency is read from the fitted curve at half-maximal effect; % is scaled to controls: 0 for no effect and ±100 for the full control effect
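In 50 mM imidazole pH 7.2 with 7 mM MgCl2, LmPK (0.1 nM) turned over PEP (0.5 mM) and ADP (0.1 mM) for 1 h at room temperature. Luciferase read-out of ATP.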
FBPA Giardia inh – inhibitors of Giardia lamblia fructose-1,6-bisphosphate aldolase | Potency, µM (doses to about 59.6 µM), inactives show top-dose activity, negative = inhibition, hits mostly inhibitors | 290,000 tested, 0.71% active | purified Giardia FBPA | A8B2U2 | AID 2451; also: potency is read from the fitted curve at half-maximal effect; % is scaled to controls: 0 for no effect and ±100 for the full control effect; nearly all actives have a fitted effect of over 55% in size
Target sequence (A8B2U2 whole entry, looked up): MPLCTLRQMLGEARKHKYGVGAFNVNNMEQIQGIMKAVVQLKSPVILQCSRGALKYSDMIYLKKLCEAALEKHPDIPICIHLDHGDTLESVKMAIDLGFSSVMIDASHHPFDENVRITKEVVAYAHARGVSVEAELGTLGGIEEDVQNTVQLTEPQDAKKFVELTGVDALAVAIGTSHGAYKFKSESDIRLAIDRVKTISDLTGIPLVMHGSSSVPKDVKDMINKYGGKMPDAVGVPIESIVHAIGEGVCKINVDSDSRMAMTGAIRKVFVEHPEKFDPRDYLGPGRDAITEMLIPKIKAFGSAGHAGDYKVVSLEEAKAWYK
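Giardia FBPA (40 nM reagent) was preincubated 10 min at RT with compound (up to 57.5 uM final), then substrate plus GAPDH/TPI/NAD/arsenate coupling system with diaphorase/resazurin was added; resorufin fluorescence (525/598 nm) was read after 20 min.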
Cycloheximide cs – counter-screen for Shiga toxin inhibitors: cycloheximide protein synthesis inhibition; cell reporter, cycloheximide protein synthesis inhibition counterscreen; max response, %; 300,000 tested, 12% active; in the data active = max response mostly above about 13%, no sharp cut-off; inactive = mostly below about 14%; also: read at 38.3 µM for the half of the compounds with a filed dose; 0% is about no effect
NS1 inh – blocks influenza NS1 protein function; Potency, µM (titrated, usually from 46.1 µM), without a hit: at the highest dose activity, positive = more growth; 270,000 tested, 0.4% active; AID 2326; calls by dose curve; also: potency is read from the fitted curve at half-maximal effect; actives are rising curves; nearly all actives have a fitted effect of over 50% in size
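In this qHTS, NS1 from influenza A is expressed in budding yeast, where it slows growth. Cells are switched from glucose to 2% galactose medium (pH 6.0, -URA), treated with compound, and growth recovery is read at OD600.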
Shiga inhibitor – Shiga toxin inhibition; 290,000 tested, 9.2% active; inhibition, % at 38.7 µM; Vero cells, Shiga toxin protein synthesis inhibition reporter; in the data active = inhibition mostly above about 28%, no sharp cut-off; inactive = mostly below about 43%; also: 0% is about no effect
An asterisk follows results filed as active; ? = inconclusive; / = no result shown; [ ] = dose if it differs, or a comment. The list is not random: actives were taken first. Their share in the collection is about 14%. Unless noted, calls follow the shape of the dose curve; as a rule, active = well fitted curve in the direction sought with a large enough effect; inconclusive = small, poorly fitted or top-dose-only effect, or another doubt; inactive = no such curve, though single readings can be large; an effect the other way counts as inactive or inconclusive.

SMILES | LmPK inhibitor | FBPA Giardia inh | Cycloheximide cs | NS1 inh | Shiga inhibitor
C/C(=N/NS(=O)(=O)c1ccc(C)cc1)c1ccc2c(c1)OCO2 | 1% | -2% | -2 | -20% | -6
COC(=O)c1sc(-c2ccc(C(C)(C)C)cc2)cc1NC(=O)COCC(=O)O | 3% | 9% | 20* | 14% | 44*
CCCC(=O)Nc1nc2ccc(OCC)cc2s1 | -7% | 0% | 46* | -6% | 73*
COc1ccccc1CNc1ncnc2c1cnn2-c1ccccc1 | 1% | -21% | 31* | -43% | 43*
CCN(CCn1cccn1)C(=O)CCc1nnc(C2CCCCC2)o1 | 7% | -1% | 12* | 1% | 38*
Cc1cccc(N=Nc2c(C)[nH]n(C(N)=S)c2=O)c1C | -13% | 7% | 19 | 2% | 13
COc1cc(CNc2ccc3[nH]c(=O)[nH]c3c2)ccc1OCc1ccc(F)cc1Cl | 4% | -5% | 14 | 3% | 31*
O=C(NCCc1ccccc1)c1ccc(=O)[nH]c1 | -2% | 3% | 26 | ? | 57*
COc1ccccc1/C=N/NC(=O)CSc1cc(C)nc2ccccc12 | 2% | -2% | 7 | 0% | -3
Cc1ccc(S(=O)(=O)NC(=O)COc2ccc([N+](=O)[O-])cc2)cc1 | 1% | -3% | -1 | 5% | -8
O=C1C2CCCCN2C(=O)N1CCCCN1CCN(c2ccccc2Oc2ccccc2)CC1 (stereo unspecified) | -2% | -26% | -2 | -8% | -10
CC(C)Oc1ccc(-c2cc(C(=O)NCCN3CCOCC3)c3ccccc3n2)cc1 | -1% | / | 30* | -1% | 61
Cc1cc(NC(=O)c2cncc(Br)c2)ccc1NC(=O)c1cc2ccccc2o1 | -3% | -1% | 5 | 2% | 7
C=CCC(O)c1ccccc1 (stereo unspecified) | / | 5% | / | / | /
CN1CCN(c2ccc(NC(=O)c3sc4ccccc4c3Cl)cc2)CC1 | 11% | 5% | 43* | / | 82*
CN(Cc1ccccc1)c1oc(COc2ccccc2F)nc1C#N | 9% | -2% | 25 | -45% | 89*
Nc1c(-c2ccccc2)n[nH]c1-c1ccccc1 | -16% | -1% | 31* | -48% | 78*
COc1ccccc1CCNC(=O)C(=O)NCC1OCCN1S(=O)(=O)c1ccc(OC)c(OC)c1 (stereo unspecified) | 0% | 12% | 1 | 4% | -3
CC#CCN1C(=O)N[C@@H](c2ccccc2)C(C(=O)OC)=C1C | -8%[11.5 µM] | 2%[12.9 µM] | / | / | /
CN(C(=O)C1CCC(=O)N(Cc2cccc(F)c2)C1)C1CCCCC1 (stereo unspecified) | -9% | / | 87* | 10% | 121*
CC(=O)c1cccc(NC(=O)C(Sc2ncnc3ccccc23)c2ccccc2)c1 (stereo unspecified) | 9% | -2% | 8.0* | ? | 9
CC(C)OC(=O)c1cc(-c2ccc(C=O)o2)ccc1Cl | 2% | -3% | 11* | -18% | 21
N#Cc1ccc(CN2CCCC3(CCN(S(=O)(=O)c4ccccc4)CC3)C2)cc1 | / | -4% | / | / | /
CC(C)(C)C1CCC(=NNc2nc3ccccc3[nH]2)CC1 (stereo unspecified) | 0% | 0% | 37* | / | 68*
CC(C)C[C@@H](CC(=O)N[C@H](CC(=O)N[C@@H]1CCNC[C@H]1C(=O)N[C@H](CC(=O)N[C@@H](CCC(=O)O)CC(=O)O)Cc1ccccc1)C(C)C)NC(=O)[C@@H]1CNCC[C@H]1N | / | 7% | / | / | /
SMILES | LmPK inhibitor | FBPA Giardia inh | Cycloheximide cs | NS1 inh | Shiga inhibitor
CCc1cccc(C)c1NC(=O)C1CCN(c2nn3c(=O)cc(C)nc3s2)CC1 | -8% | / | -7 | 6% | -4
O=C(CSc1nnc(-c2ccccc2O)o1)N1CCOCC1 | -2% | -5% | 26* | 12% | 86*
CSCCC(NS(=O)(=O)c1ccccc1F)C(=O)N1CCCCCCC1 (stereo unspecified) | -2% | / | -4 | 2% | -8
COCCOC(=O)c1[nH]c2c(c1C)C(=O)CC(c1ccc(N(C)C)cc1)C2 (stereo unspecified) | 4% | -21% | 14* | -4% | 14
CCc1c(C)c2ccc(OCC(=O)NCC3CCC(C(=O)O)CC3)cc2oc1=O (stereo unspecified) | -7% | 16% | -5 | 18% | -6
Cc1ccc(COc2cccc(/C=N/NC(=O)c3nnn(-c4nonc4N)c3C)c2)cc1 | -2% | 6% | 15* | 7% | 39
CN1CCSc2ccc(C(=O)Nc3cc(F)ccc3F)cc21 | ? | -10% | 54* | -7% | 81*
COc1ccc(C(=O)Nc2ccc3nc(C)c(C)nc3c2)cc1 | -1% | 1% | 39* | -12% | 129*
O=C1C=Cc2ccccc2C1=O | -16% | 3.5µM* | 16 | 20% | 23
Cc1ccccc1C(=O)c1cccn1CC(=O)NCc1ccc(F)cc1 | -1% | / | 20 | 4% | 21
Cc1ccc(C)c(NC(=S)N2CCN(c3ccccn3)CC2)c1 | 5% | 1% | 0 | -5% | -8
O=C(O)c1cccc(Nc2ccncc2[N+](=O)[O-])c1 | 2% | 10% | 3 | 6% | -4
CC(C)CC(OC(=O)c1ccco1)C(=O)NC1CCCCC1 (stereo unspecified) | -4% | 12% | 17* | 2% | 18
COc1ccc(CCNC(=O)[C@H](CC(C)C)NC(=O)N2CCn3c2nc2ccccc23)cc1OC | 2% | 15% | -2 | -19% | -16
CCOC(=O)c1cnc(-c2cccc(OC)c2)[nH]c1=O | -1% | ? | 15* | -12% | 12
O=C(NCc1ccccc1)C1=C[C@@H](C2CC2)C[C@@H](OCCCCO)O1 | 0% | -5% | 1 | -3% | 0
COc1cc(C(F)(F)F)ccc1C(=O)NCCc1ccco1 | -6% | 6% | 68* | -7% | 80*
O=C(NCCO)c1ccc2[nH]c3c(c2c1)CCCC3 | 6% | -13% | 9 | 1% | 30
O=C1NC(=Nc2ccc(O)cc2)S/C1=C/c1ccco1 | 5% | -4% | 17* | / | 22
CC(=O)N1CCN(c2ccc(NC(=O)c3ccc4ccccc4c3)cc2)CC1 | -4% | / | 26* | -4% | 7
C#CCOC(=O)[C@H](N)CC(N)=O | / | / | / | 3% | /
NC(=O)C1CCCN1C(=O)C(Cc1cnc[nH]1)NC(=O)C1CCC(=O)N1 (stereo unspecified) | / | -13% | -2 | / | 11
CCOc1ncccc1C(=O)OCc1ccc(Cl)cc1 | 5% | 5% | 15 | -25% | 17
CSc1ccc(C(=O)N2CCc3ccc(NC(=O)c4ccccn4)cc3C2)cc1 | -7% | / | 58* | -4% | 107*
C/C(CC(=O)Nc1cc(C)ccn1)=N\NC(=O)c1ccc(C)cc1 | 0% | -7% | 29* | 7% | 53*
Clc1ccc(-c2nnc3n2CCCCC3)cc1 | 4% | -1% | -1 | -10% | 0
CO[C@H]1COC(=O)[C@H](C)COC(=O)[C@@H](OCc2ccccc2)/C=C\[C@@H]1C | / | 0%[12.9 µM] | / | / | /
